Inhibition data for 26 compounds are collected here from ChEMBL document CHEMBL3433997, “St. Jude Leishmania screening dataset” (2016).

The assay concerns the target Glucose transporter (Leishmania mexicana) (UniProt O61059). Put plainly: ST_JUDE_LEISH: Cytotoxicity at 2uM final concentration against transgenic Leishmania Mexicana promastigotes LmGT2 that are glucose transport deficient and complemented with the L. Mexicana glucose transporter 2. Activity is measured by DNA content using SYBR green in vitro. The class given is functional.
In general, inhibition refers to the drop in the measured response relative to a control, in per cent. Consider `CC(C)COc1ccc(Cl)cc1Cc1ccc(-c2nc3ccc(Br)cc3[nH]2)o1`, for which the inhibition is 4.95%.

Take `Cc1ccccc1C1CCN(C2CCC(NC(=O)/C=C/c3cc(F)ccc3C(F)(F)F)CC2)CC1` (stereo unspecified): the inhibition was found to be 1.99%.

With `COc1ccc(C#Cc2ccc(-c3c(C)[nH]c(C)c(Cl)c3=O)cc2)cc1`, the inhibition was found to be 4.03%.

As to `CC(=O)Nc1cccc(C(=O)Nc2cccc(-c3csc(-c4nc5ccccc5[nH]4)c3)c2)c1`, the inhibition came to 3.14%.

As to `O=C1COc2ccc(CNC3CCC(O)(CCc4ccnc5cc6c(cc45)OCCO6)CC3)nc2N1` (stereo unspecified), the inhibition was found to be 2.8%.

Take `C/C=C/COc1ccc2ccccc2c1CNCCCCCCCCNCc1c(OC/C=C/C)ccc2ccccc12`: the inhibition is 1.19%.

For `CC(C)(C)c1ccc(Cc2cccc3nc(N)nc(N)c23)cc1`, the inhibition was found to be 11.4%.

`CN(CCCNC(=S)NC12CC3CC(CC(C3)C1)C2)CCCNc1ccnc2cc(Cl)ccc12`: the inhibition was determined as 1.25%.

For `COc1cc2nc(Cl)nc(Nc3ccncc3)c2cc1OC`, the inhibition is -1.27%.

As to `COc1cc(NC(=O)CCCCCCCN2CCN(C)CC2)c2ncccc2c1`, the inhibition worked out at 1.09%.

For `O=C(N[C@@H](CC1CCCCC1)C(=O)NCc1cccc(C(F)(F)F)c1)c1ccc(O)c(-c2ccc(Cl)c(Cl)c2)c1`, the inhibition turned out to be 1.16%.

Turning to `CC(C)Cn1ncc2c3c(N)nc(N)nc3ccc21`, the inhibition worked out at 4.36%.

For the compound `CCN1CCN(Cc2ccc3nc(-c4cc(C)n(Cc5cc(Cl)ccc5OCc5ccccc5)n4)[nH]c3c2)CC1`, the inhibition is -0.3%.

`Cc1cc(N(C)CCN(C)C)nc(Nc2ccc(Cl)cc2)n1`: the inhibition was 7.48%.

Take `Cc1ccc([S+]([O-])Cc2ccc(Cl)cc2)cc1` (stereo unspecified): the inhibition stood at 1.2%.

`Cc1noc(C)c1-c1cccc(CNCc2ccc(-c3ccc(-c4nc5cc(C(F)(F)F)ccc5[nH]4)cc3)cc2)c1`: the inhibition was 4.2%.

As to `N#Cc1ccc2c(c1)CCN(CCC1CCC(NC(=O)c3cccc(-c4ccc(F)cc4)c3)CC1)CC2` (stereo unspecified), the inhibition stood at 5.8%.

As for `NCc1ccc(CNCc2cccc(-c3cccc(-c4nc5ccccc5[nH]4)c3)c2)cc1`, the inhibition was found to be 3.76%.

Consider `O=C1C2C(c3ccc(Cl)c(Cl)c3)N3CC(OCc4ccccc4)CC3(C(=O)O)C2C(=O)N1c1ccc(Br)cc1` (stereo unspecified), for which the inhibition came to 3.46%.

Turning to `CC(=O)N(C)c1cccc(C(=O)Nc2cccc(-c3cccc(-c4nc5cccc(C)c5[nH]4)c3)c2)c1`, the inhibition worked out at 11.4%.

Consider `Cc1ccc(CNC(=O)[C@H](CC(C)C)Nc2cc(C)nc(Nc3ccccc3)n2)cc1`, for which the inhibition is -0.24%.

Take `COc1cccc2c(N/N=C/c3ccccc3[N+](=O)[O-])ccnc12`: the inhibition was 3.87%.

On to `COc1cc2c(cc1OCCN1CCC(N3CCCC3)CC1)N(C(=O)/C=C/c1ccccc1Cl)CC2`, for which the inhibition was 2.99%.

For the compound `Cc1ccc(N(CCC(=N)N)Cc2ccccc2)cc1`, the inhibition is 4.68%.

With `COc1ccc2ccc(F)c(CCN3CCC(NCc4cc5c(cn4)OCCO5)CC3)c2n1`, the inhibition was determined as 22.4%.

As to `O=C(CN1CCC(NCc2cnc(-c3ccc(Cl)cc3)[nH]2)CC1)N1CCc2ccccc21`, the inhibition is 0.77%.
